TPT1 inh: Candida albicans TPT1 enzyme inhibitors, primary screen, biochemical, fluorescence polarization; tRNA 2'-phosphotransferase TPT1 (Candida albicans SC5314); recombinant caTPT1, FP RNA substrate dephosphorylation; inhibition, % at 5 µM; 300,000 tested, 0.81% active;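 active = inhibition above the mean of all tested compounds plus 3 SD, set per screening campaign, cut at about 24% in these data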
Myeloid diff MLP: induction of myeloid progenitor differentiation, primary screen, cell-based, flow cytometry, MLPCN library. calls only at 10 µM. AID 624256, 2012. 360,000 tested, 1% active. ER-HoxA9 myeloid progenitors, lysozyme-GFP differentiation;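 active = normalized GFP-positive differentiation at or above the plate's own cutoff, the solvent-only control mean plus 3 SD; inconclusive = no clear call, values can overlap the other calls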;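 also: cells exposed to compound for four days before flow analysis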
Rpn11 block: Rpn11 (PSMD14) deubiquitinase inhibitors, primary screen, biochemical, fluorescence polarization, uHTS; 360,000 tested, 0.59% active; human 26S proteasome, Ub4-pepOG fluorescence polarization; 20S core pre-blocked with epoxomicin; inhibition, % at 20 µM; 26S proteasome non-ATPase regulatory subunit 14 (Homo sapiens), O00487; AID 588493, 2011;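 active = inhibition at 20 µM, scaled to each plate's controls, above about 33%, limit read from the data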
HNF4A DNA FP: change in binding of human HNF4A to DNA, primary screen, biochemical, fluorescence polarization, FITC-DNA | 1 h | AID 1224865, 2016 | 360,000 tested, 0.3% active | activity change, % at 10 µM; in the data active = activity change above about 30%, passing the limit was not always enough
Rpn11 inh conf: Rpn11 (PSMD14) deubiquitinase inhibitors, confirmation, biochemical, fluorescence polarization, single concentration | shares compounds with Rpn11 block | purified human 26S proteasome, Ub4-pepOG fluorescence polarization; proteasome pretreated with epoxomicin | inhibition, % at 20 µM | 1,900 tested, 29% active | AID 602318, 2012
MMP-2 inh: MMP-2 enzyme inhibition, confirmation, counter-screen for RPN11 inhibitor project, biochemical, fluorescence, single concentration; shares compounds with Rpn11 block; recombinant MMP-2, FRET peptide cleavage fluorescence; inhibition, % at 20 µM; 1,900 tested, 4% active;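 also: human MMP-2 activated beforehand with APMA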
Target sequence (P08253 whole entry, looked up): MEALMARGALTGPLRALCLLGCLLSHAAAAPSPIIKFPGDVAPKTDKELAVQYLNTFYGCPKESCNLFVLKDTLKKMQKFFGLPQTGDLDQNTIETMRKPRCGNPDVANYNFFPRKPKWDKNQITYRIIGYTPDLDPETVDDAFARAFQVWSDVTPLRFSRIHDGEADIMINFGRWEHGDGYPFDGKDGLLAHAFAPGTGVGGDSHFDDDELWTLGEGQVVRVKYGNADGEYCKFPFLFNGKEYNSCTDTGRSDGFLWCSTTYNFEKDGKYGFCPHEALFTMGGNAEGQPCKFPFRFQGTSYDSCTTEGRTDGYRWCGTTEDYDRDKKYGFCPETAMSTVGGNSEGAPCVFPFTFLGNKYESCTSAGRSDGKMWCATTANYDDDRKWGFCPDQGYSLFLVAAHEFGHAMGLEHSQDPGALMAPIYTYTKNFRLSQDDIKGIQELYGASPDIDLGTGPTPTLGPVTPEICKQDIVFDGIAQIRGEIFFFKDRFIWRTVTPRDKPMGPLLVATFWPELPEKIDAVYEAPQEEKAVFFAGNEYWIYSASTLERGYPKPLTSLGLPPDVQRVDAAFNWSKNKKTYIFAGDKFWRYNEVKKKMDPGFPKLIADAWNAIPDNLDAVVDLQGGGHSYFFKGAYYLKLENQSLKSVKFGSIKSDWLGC
Thrombin FP: bovine thrombin protease inhibition, confirmation, counter-screen for Rpn11 inhibitor project, biochemical, fluorescence polarization, single concentration. shares compounds with Rpn11 block. bovine thrombin cleavage of Ub4-pepOG. inhibition, % at 20 µM. 1,900 tested, 13% active;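 active = mean inhibition at least 40% at 20 µM, or signal 3 deviations below plate average, so some actives read negative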
Large screens that a line does not name were inactive (follow-up assays come after a bar, where shown). In the library only some 2.1% were active in any assay of this set; here they are far more common. Rule as the data show it, unless noted: active = inhibition above about 40%; inactive = the rest.

COc1ccc(C2CC(c3cccs3)=NN2C(=O)COC(=O)c2cncc(Br)c2)cc1OC (stereo not given)	Rpn11 block 43 | Rpn11 inh conf inactive | MMP-2 inh 63 | Thrombin FP inactive
O=C(Nc1ccc2nn(-c3ccccc3)nc2c1)c1ccc(Br)o1	Rpn11 block 44.9 | Rpn11 inh conf inactive | MMP-2 inh inactive | Thrombin FP inactive
c1coc(-c2nnc(SCc3nc4ccccc4[nH]3)o2)c1	Rpn11 block 46 | Rpn11 inh conf inactive | MMP-2 inh inactive | Thrombin FP inactive
Cc1cc(C)cc(NC(=S)N2CCC(NC(=O)C3CCCCC3)CC2)c1	none
COc1cc(C(=O)NC2=C(C#N)CCC2)cc(OC)c1OC	none
COc1ccccc1N1CCN(Cc2cc(=O)oc3cc(C)cc(C)c23)CC1	none (no result: TPT1 inh)
C=CC(=C)CC(NC)c1ccccc1 (stereo not given)	Rpn11 block 50 | Rpn11 inh conf inactive | MMP-2 inh inactive | Thrombin FP inactive
CN1CCC[C@H]1CCNc1ccc2c(=O)c3ccccc3n(C)c2c1	Myeloid diff MLP active, Rpn11 block 48.0 (no result: TPT1 inh) | Rpn11 inh conf inactive | MMP-2 inh inactive | Thrombin FP inactive
CC(C)c1ccc(CN(C)C(=O)c2ccc(S(=O)(=O)NCc3ccco3)cc2)cc1	none (no result: TPT1 inh)
CCC(C)(C)C1CCC2(CC1)NC(=O)N(CC(=O)N1CCN(c3ccccc3OC)CC1)C2=O (stereo not given)	none (no result: TPT1 inh)
CN(C)S(=O)(=O)c1ccc(Cl)c(C(=O)NCc2ccco2)c1	none
O=c1cc(O)c2c(=O)n(C3CCCCC3)c3ccccc3c2o1	Rpn11 block 62 | Rpn11 inh conf inactive | MMP-2 inh inactive | Thrombin FP inactive
COc1ccc(-n2nc3c(N4CCC(C(=O)N5CCCCCC5)CC4)nnc(C)c3c2C)cc1	Myeloid diff MLP inconclusive, Rpn11 block 55 | Rpn11 inh conf inactive | MMP-2 inh inactive | Thrombin FP inactive
C=CCn1cc(/C=N/NC(=O)COc2cccc3cccnc23)c2ccccc21	Rpn11 block 59 | Rpn11 inh conf 88 | MMP-2 inh inactive | Thrombin FP 53
O=C(NCCc1ccccc1)C1Cc2c(-c3ccccc3Oc3ccccc3)ccnc2O1 (stereo not given)	none (no result: TPT1 inh)
CCOC(=O)C1=CCN(S(=O)(=O)c2ccc(C)cc2)[C@H]1c1ccccc1Cl	none (no result: TPT1 inh)
O=C(NCc1ccccc1)C(=O)NCC1OCCN1C(=O)c1cccs1 (stereo not given)	none
CN(Cc1ccccc1)c1cc2c(c3c1ccn3C)C1CCC2O1 (stereo not given)	none (no result: TPT1 inh)
O=S(=O)(c1ccccc1)c1nnn2c1nc(NC1CCN(Cc3ccccc3)CC1)c1cc(Cl)ccc12	Myeloid diff MLP inconclusive
COC(=O)C1CCCN1C(=O)C12CC3CC(CC(C3)C1)C2 (stereo not given)	none
CC1(C(=O)NS(=O)(=O)C2CC2)CCCN(C(=O)c2cccc(Cl)c2)C1 (stereo not given)	none (no result: TPT1 inh)
CC1(C)Oc2ccc(C(=O)NC3CCCC3)cc2N(CC(=O)N2CCOCC2)C1=O	Rpn11 block 75.1 | Rpn11 inh conf inactive | MMP-2 inh inactive | Thrombin FP inactive
COc1ccc(CNc2nc(NCc3ccc(OC)cc3)n(C(=O)c3ccccc3[N+](=O)[O-])n2)cc1	none
COc1ccccc1Cc1c(-c2ccc(C)cc2)nc2ccc(Br)cn12	Rpn11 block 48.4 (no result: TPT1 inh) | Rpn11 inh conf inactive | MMP-2 inh inactive | Thrombin FP inactive
CCCOc1cccc(C2C(C(=O)c3ccc(C)o3)=C(O)C(=O)N2c2nc(C)c(C(C)=O)s2)c1 (stereo not given)	Rpn11 block 50 | Rpn11 inh conf inactive | MMP-2 inh inactive | Thrombin FP inactive
C=CCn1c(N)c(C(=O)NCC2CCCO2)c2nc3ccccc3nc21 (stereo not given)	Rpn11 block 43 | Rpn11 inh conf inactive | MMP-2 inh inactive | Thrombin FP inactive
Cc1ccc(-c2nnn3c2nc(NCCc2ccc(S(N)(=O)=O)cc2)c2ccccc23)cc1	Rpn11 block 57 | Rpn11 inh conf 46 | MMP-2 inh inactive | Thrombin FP inactive
Cc1cc(NCCCCCCCNc2cc(C)nc3cc([N+](=O)[O-])ccc23)c2ccc([N+](=O)[O-])cc2n1	Rpn11 block 95 (no result: TPT1 inh) | Rpn11 inh conf 85 | MMP-2 inh 76 | Thrombin FP inactive
CCOc1ccc(NC(=O)c2ccc(NC(=O)c3cn4c5c(c(N6CCN(C)CC6)c(F)cc5c3=O)OCC4C)cc2)cc1 (stereo not given)	Myeloid diff MLP inconclusive, Rpn11 block 45.8 | Rpn11 inh conf inactive | MMP-2 inh inactive | Thrombin FP inactive
CCOc1ccc(NS(=O)(=O)c2cc(C(=O)N3CCCC3)ccc2Cl)cc1	none
CCn1c(O)c(/C=N/N=C2CCCC2)c2ccc(C3=NNC(=O)CC3)cc21	Rpn11 block 39.9 | Rpn11 inh conf inactive | MMP-2 inh inactive | Thrombin FP inactive
COc1ccc(Cc2c(C(C)(C)C)nc3ccc(Cl)cn23)c(C)c1	Rpn11 block 56 (no result: TPT1 inh) | Rpn11 inh conf 44 | MMP-2 inh inactive | Thrombin FP inactive
CC(NC(=O)C(C)N1CCN(S(=O)(=O)c2ccccc2)CC1)c1ccccc1 (stereo not given)	none (no result: TPT1 inh)
CCCCNC(=O)COC(=O)c1c2c(nc3ccccc13)/C(=C/c1cccs1)CC2	Rpn11 block 41 | Rpn11 inh conf inactive | MMP-2 inh inactive | Thrombin FP inactive
Clc1ncnc2scc(-c3ccc(Br)cc3)c12	none
Cc1ccsc1/C=N/n1c(-c2cc(-c3ccccc3)n[nH]2)n[nH]c1=S	Rpn11 block 53 | Rpn11 inh conf 100 | MMP-2 inh inactive | Thrombin FP inactive
Cc1ccc(NC(=O)CN(C)C(=O)c2cccc(-n3cccc3)c2)cc1	Rpn11 block 57 (no result: TPT1 inh) | Rpn11 inh conf 85 | MMP-2 inh inactive | Thrombin FP inactive
Fc1ccc(N2CCN(C(c3cccs3)c3nnnn3C3CCCC3)CC2)cc1 (stereo not given)	none
O=C(NCCSCc1ccccc1)c1ccc(C2SCC(=O)N2Cc2ccccc2)cc1 (stereo not given)	Rpn11 block 57 | Rpn11 inh conf 43 | MMP-2 inh inactive | Thrombin FP inactive
COc1ccc(-c2oc3ccc(N4CCOCC4)cc3c2C#CCO)cc1	none
Cc1ccccc1-n1nc2c(c1NC(=O)C1CC1)CS(=O)(=O)C2	none (no result: TPT1 inh)
